From PubChem BioAssay (NCI)
This is part of a sample that, as a whole, favours compounds with a hit. Of some 79,000 tested, about 15% had one in any assay. The source made the active and inactive calls. Cut-off read from the data, not from the text of the source: active = growth inhibition above about 70%; inactive = the rest.

Assays:
[1] = NCI Yeast Anticancer Drug Screen. Data for the wt2 strain (AID 169);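 note: 0% = growth of vehicle-treated yeast cultures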; settings: S. cerevisiae wt2 strain growth inhibition, hits give high values
Procedure, shortened: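 Read-out: growth inhibition versus vehicle-treated control cultures after compound exposure of the yeast strain.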

[2] = NCI Yeast Anticancer Drug Screen. Data for the mlh1 strain (AID 171);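 note: 0% = growth of vehicle-treated control cultures of the same strain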; settings: S. cerevisiae mlh1 strain growth inhibition, hits give high values
Procedure, shortened: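 Read-out: growth inhibition versus vehicle controls. Strain: engineered yeast with a defined DNA repair or cell cycle defect, compound-treated.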

[3] = NCI Yeast Anticancer Drug Screen. Data for the sgs1 strain (AID 173);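 note: 0% = growth of vehicle-only control cultures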; settings: S. cerevisiae sgs1 mutant, hits give high values
Procedure, shortened: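 Read-out: yeast growth inhibition relative to vehicle controls, following compound exposure of a strain with a defined DNA repair/cell cycle alteration.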

[4] = NCI Yeast Anticancer Drug Screen. Data for the mlh1 rad18 strain (AID 175); settings: S. cerevisiae mlh1 rad18 strain growth inhibition, hits give high values
Procedure, shortened: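 Yeast w/ defined DNA-repair lesions; compound exposure; growth vs vehicle controls → % inhibition.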

[5] = NCI Yeast Anticancer Drug Screen. Data for the rad18 strain (AID 177); settings: S. cerevisiae rad18 mutant growth inhibition, hits give high values
Procedure, shortened: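 Readout: growth inhibition vs vehicle controls. Cells: genetically altered yeast strain, DNA repair defect.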

[6] = NCI Yeast Anticancer Drug Screen. Data for the rad52 strain (AID 147);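 note: 0% = growth of vehicle-treated control cultures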; settings: S. cerevisiae rad52 mutant growth inhibition, hits give high values
Procedure, shortened: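 Read-out: growth inhibition versus vehicle-treated controls. Cells were a DNA repair-deficient yeast strain treated with compounds.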

[7] = NCI Yeast Anticancer Drug Screen. Data for the wt1 strain (AID 149);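 note: 0% = growth of vehicle-treated wt1 cultures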; settings: S. cerevisiae wt1 strain (SPY 50644) growth inhibition, hits give high values
Procedure, shortened: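 Readout: yeast growth inhibition, normalised to vehicle controls, in the wt1 strain exposed to test compounds.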

[8] = NCI Yeast Anticancer Drug Screen. Data for the rad50EPP+ strain (AID 151);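 note: 0% = growth of vehicle-treated control cultures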; settings: S. cerevisiae rad50 mutant strain, hits give high values
Procedure, shortened: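 Growth inhibition read against vehicle controls in rad50EPP+ yeast, a strain altered in DNA damage repair, after compound exposure.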

[9] = NCI Yeast Anticancer Drug Screen. Data for the mgt1 strain (AID 153); settings: S. cerevisiae mgt1 mutant growth inhibition, hits give high values
Procedure, shortened: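 mgt1 yeast grown with test compound; read-out is growth inhibition versus vehicle-treated cultures.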

[10] = NCI Yeast Anticancer Drug Screen. Data for the rad50 strain (AID 155);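 note: 0% = growth of vehicle-only cultures of the same strain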; settings: S. cerevisiae rad50 strain growth inhibition, hits give high values
Procedure, shortened: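 Compounds were tested on a yeast strain with an engineered DNA damage repair alteration; the reported value is growth inhibition normalised to vehicle treatment.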

[11] = NCI Yeast Anticancer Drug Screen. Data for the mec2-1 strain (AID 157); settings: S. cerevisiae mec2-1 strain, hits give high values
Procedure, shortened: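 Yeast mec2-1 mutant treated with compound. Readout: growth inhibition vs vehicle controls.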

[12] = NCI Yeast Anticancer Drug Screen. Data for the rad14 strain (AID 159);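 note: 0% = growth of vehicle-treated control cultures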; settings: S. cerevisiae rad14 strain growth inhibition, hits give high values
Procedure, shortened: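 Compound-treated yeast with a defined DNA-repair lesion; growth inhibition normalised to vehicle-treated cultures.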

[13] = NCI Yeast Anticancer Drug Screen. Data for the sgs1 mgt1 strain (AID 161);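 note: 0% = growth of cultures given vehicle only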; settings: S. cerevisiae sgs1 mgt1 strain, hits give high values
Procedure, shortened: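 Mutant yeast exposed to compound; growth scored against vehicle-only wells.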

[14] = NCI Yeast Anticancer Drug Screen. Data for the CLN2oe strain (AID 163);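 note: 0% = growth of vehicle-only control cultures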; settings: S. cerevisiae CLN2oe strain, hits give high values
Procedure, shortened: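 Read-out: yeast growth inhibition, expressed relative to vehicle-only controls. The strain bears an engineered cell-cycle alteration.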

[15] = NCI Yeast Anticancer Drug Screen. Data for the cln2 rad14 strain (AID 165);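 note: 0% = growth equal to vehicle treated cultures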; settings: S. cerevisiae cln2 rad14 strain, hits give high values
Procedure, shortened: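 cln2 rad14 yeast strain; compound exposure; growth inhibition read vs vehicle controls.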

[16] = NCI Yeast Anticancer Drug Screen. Data for the bub3 strain (AID 167); settings: S. cerevisiae bub3 mutant strain, hits give high values
Procedure, shortened: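 Growth of a checkpoint-deficient yeast mutant is measured after compound exposure. Values represent inhibition relative to vehicle.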

[17] = at 5.0 µM (retest, dose inferred, filed as 0.5)
[18] = at 50.0 µM (retest, dose inferred, filed as 5.0)

Measured: growth inhibition

CNC(=O)OCc1c(COC(=O)NC)c(-c2ccc(Cl)c(Cl)c2)n2c1SCC2
inactive: [1]; at 1.2 µM -1% | [1]; at 3.7 µM -2% | [1]; at 11.0 µM -2% | [1]; at 33.0 µM -5% | [1]; at 100.0 µM 25% | [2]; at 1.2 µM -1% | [2]; at 3.7 µM -2% | [2]; at 11.0 µM -3% | [2]; at 33.0 µM -2% | [2]; at 100.0 µM 44% | [3]; at 1.2 µM -1% | [3]; at 3.7 µM -1% | [3]; at 11.0 µM 1% | [3]; at 33.0 µM 12% | [4]; [17] 2% | [4]; [18] 58% | [5]; at 1.2 µM 0% | [5]; at 3.7 µM 3% | [5]; at 11.0 µM 11% | [5]; at 33.0 µM 48%
active: [3]; at 100.0 µM 72% | [4]; at 50.0 µM 86% | [5]; at 100.0 µM 95%

CC1(C)CC(=O)C(/C=N/c2nc(-c3ccccc3)cs2)=C(O)C1
active: [6]; at 100.0 µM 84% | [9]; at 100.0 µM 77% | [10]; at 50.0 µM 89.9% | [10]; at 100.0 µM 84% | [11]; at 100.0 µM 76% | [12]; at 100.0 µM 83% | [13]; at 50.0 µM 94.2% | [16]; at 50.0 µM 75.1% | [1]; at 100.0 µM 82% | [2]; at 100.0 µM 81% | [3]; at 100.0 µM 83% | [4]; [18] 87% | [4]; at 50.0 µM 97% | [5]; at 11.0 µM 72% | [5]; at 33.0 µM 88% | [5]; at 100.0 µM 91%
inactive: [6]; at 1.2 µM 1% | [6]; at 3.7 µM 5% | [6]; at 11.0 µM 19% | [6]; at 33.0 µM 41% | [7]; at 1.2 µM 2% | [7]; at 3.7 µM 2% | [7]; at 11.0 µM 6% | [7]; at 33.0 µM 22% | [7]; at 100.0 µM 54% | [8]; at 1.2 µM -1% | [8]; at 3.7 µM 1% | [8]; at 11.0 µM 12% | [8]; at 33.0 µM 27% | [8]; at 100.0 µM 34% | [9]; at 1.2 µM -1% | [9]; at 3.7 µM -2% | [9]; at 11.0 µM 5% | [9]; at 33.0 µM 22% | [10]; at 1.2 µM -5% | [10]; at 3.7 µM -13% | [10]; [17] -3% | [10]; at 11.0 µM -4% | [10]; at 33.0 µM 40% | [10]; [18] 57% | [11]; at 1.2 µM 2% | [11]; at 3.7 µM 2% | [11]; [17] 0% | [11]; at 11.0 µM 8% | [11]; at 33.0 µM 35% | [11]; [18] 32% | [11]; at 50.0 µM 20.1% | [12]; at 1.2 µM 3% | [12]; at 3.7 µM 5% | [12]; at 11.0 µM 17% | [12]; at 33.0 µM 45% | [13]; [17] -5% | [13]; [18] 38% | [14]; at 1.2 µM -4% | [14]; at 3.7 µM -5% | [14]; at 11.0 µM 1% | [14]; at 33.0 µM 25% | [14]; at 100.0 µM 61% | [15]; [17] 35% | [15]; [18] 21% | [15]; at 50.0 µM 45.4% | [16]; at 1.2 µM -2% | [16]; at 3.7 µM -3% | [16]; [17] -19% | [16]; at 11.0 µM -1% | [16]; at 33.0 µM 23% | [16]; [18] 19% | [16]; at 100.0 µM 68% | [1]; at 1.2 µM -2% | [1]; at 3.7 µM 1% | [1]; at 11.0 µM 7% | [1]; at 33.0 µM 36% | [2]; at 1.2 µM 0% | [2]; at 3.7 µM 3% | [2]; at 11.0 µM 12% | [2]; at 33.0 µM 45% | [3]; at 1.2 µM 2% | [3]; at 3.7 µM 5% | [3]; at 11.0 µM 26% | [3]; at 33.0 µM 63% | [4]; [17] 10% | [5]; at 1.2 µM 6% | [5]; at 3.7 µM 22%
